Results as given in PubChem BioAssay (NCI).
The panel holds about 79,000 compounds, 15% with a hit somewhere; the sample as a whole holds those more often. A number with no mark means an inactive call. The source made the active and inactive calls. No stated cut-off is given here; in the data, active means growth inhibition above about 70%; inactive means the rest.

How the values were obtained:
[1] = NCI Yeast Anticancer Drug Screen. Data for the rad52 strain (AID 147);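 further: 0% = growth of vehicle-treated control cultures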; settings: S. cerevisiae rad52 mutant growth inhibition, stronger effect = higher value
Outline: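 Inhibition of yeast growth, referenced to vehicle controls, was the measured output for a strain with defective DNA damage repair.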

[2] = NCI Yeast Anticancer Drug Screen. Data for the wt1 strain (AID 149);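 further: 0% = growth of vehicle-treated wt1 cultures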; settings: S. cerevisiae wt1 strain (SPY 50644) growth inhibition, stronger effect = higher value
Outline: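 Readout: yeast growth inhibition, normalised to vehicle controls, in the wt1 strain exposed to test compounds.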

[3] = NCI Yeast Anticancer Drug Screen. Data for the rad50EPP+ strain (AID 151);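 further: 0% = growth of vehicle-treated control cultures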; settings: S. cerevisiae rad50 mutant strain, stronger effect = higher value
Outline: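 Genetically defined yeast (rad50EPP+, DNA damage repair alteration) is grown with compound, and inhibition of growth is expressed relative to vehicle-treated controls.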

[4] = NCI Yeast Anticancer Drug Screen. Data for the mgt1 strain (AID 153); settings: S. cerevisiae mgt1 mutant growth inhibition, stronger effect = higher value
Outline: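 In the mgt1 strain, test compounds were added and growth inhibition was determined relative to vehicle-treated controls.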

[5] = NCI Yeast Anticancer Drug Screen. Data for the rad50 strain (AID 155);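 further: 0% = growth of vehicle-only cultures of the same strain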; settings: S. cerevisiae rad50 strain growth inhibition, stronger effect = higher value
Outline: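 Compounds were tested on a yeast strain with an engineered DNA damage repair alteration; the reported value is growth inhibition normalised to vehicle treatment.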

[6] = NCI Yeast Anticancer Drug Screen. Data for the mec2-1 strain (AID 157); settings: S. cerevisiae mec2-1 strain, stronger effect = higher value
Outline: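 Each compound was tested on mec2-1 yeast, a strain altered in DNA damage repair or cell cycle control. Growth inhibition is reported relative to vehicle.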

[7] = NCI Yeast Anticancer Drug Screen. Data for the rad14 strain (AID 159);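 further: 0% = growth of vehicle-treated control cultures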; settings: S. cerevisiae rad14 strain growth inhibition, stronger effect = higher value
Outline: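 Compound-treated yeast with a defined DNA-repair lesion; growth inhibition normalised to vehicle-treated cultures.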

[8] = NCI Yeast Anticancer Drug Screen. Data for the sgs1 mgt1 strain (AID 161);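 further: 0% = growth of cultures given vehicle only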; settings: S. cerevisiae sgs1 mgt1 strain, stronger effect = higher value
Outline: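 Read-out: growth inhibition vs vehicle controls. Cells: mutant yeast strain deficient in DNA damage repair.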

[9] = NCI Yeast Anticancer Drug Screen. Data for the CLN2oe strain (AID 163);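 further: 0% = growth of vehicle-only control cultures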; settings: S. cerevisiae CLN2oe strain, stronger effect = higher value
Outline: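 First, the altered yeast strain was treated with each compound; second, its growth was measured; finally, inhibition was derived by comparison with vehicle controls.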

[10] = NCI Yeast Anticancer Drug Screen. Data for the cln2 rad14 strain (AID 165);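 further: 0% = growth equal to vehicle treated cultures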; settings: S. cerevisiae cln2 rad14 strain, stronger effect = higher value
Outline: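 Test compounds were added to cln2 rad14 yeast cultures; inhibition of growth was then determined by comparison with vehicle treatment.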

[11] = NCI Yeast Anticancer Drug Screen. Data for the bub3 strain (AID 167); settings: S. cerevisiae bub3 mutant strain, stronger effect = higher value
Outline: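 Growth of a checkpoint-deficient yeast mutant is measured after compound exposure. Values represent inhibition relative to vehicle.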

[12] = NCI Yeast Anticancer Drug Screen. Data for the wt2 strain (AID 169);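 further: 0% = growth of vehicle-treated yeast cultures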; settings: S. cerevisiae wt2 strain growth inhibition, stronger effect = higher value
Outline: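 The panel's yeast strains carry defined changes in DNA repair or cell cycle genes. Each strain is grown with compound, and growth loss is scored relative to vehicle.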

[13] = NCI Yeast Anticancer Drug Screen. Data for the mlh1 strain (AID 171);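 further: 0% = growth of vehicle-treated control cultures of the same strain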; settings: S. cerevisiae mlh1 strain growth inhibition, stronger effect = higher value
Outline: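 Inhibition values reflect reduced yeast growth in the presence of compound, referenced to vehicle controls, using a strain chosen for its alteration in DNA repair or cell cycle control.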

[14] = NCI Yeast Anticancer Drug Screen. Data for the sgs1 strain (AID 173);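 further: 0% = growth of vehicle-only control cultures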; settings: S. cerevisiae sgs1 mutant, stronger effect = higher value
Outline: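 Vehicle-treated cultures served as reference for growth inhibition of a yeast strain altered in DNA damage repair or cell cycle control after compound exposure.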

[15] = NCI Yeast Anticancer Drug Screen. Data for the mlh1 rad18 strain (AID 175); settings: S. cerevisiae mlh1 rad18 strain growth inhibition, stronger effect = higher value
Outline: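 Inhibition values reflect reduced growth of mutant yeast versus vehicle-treated controls following compound exposure; the mutations affect DNA damage repair.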

[16] = NCI Yeast Anticancer Drug Screen. Data for the rad18 strain (AID 177); settings: S. cerevisiae rad18 mutant growth inhibition, stronger effect = higher value
Outline: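 Steps: expose repair-mutant yeast to compound; measure growth; express as inhibition relative to vehicle control.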

[17] = at 5.0 µM (retest, dose inferred, filed as 0.5)
[18] = at 50.0 µM (retest, dose inferred, filed as 5.0)

c1ccc2c(c1)-c1nc3ccccc3cc1C2N1CCOCC1 (stereo unspecified)
growth inhibition ([1]; at 1.2 µM): -2%
growth inhibition ([1]; at 3.7 µM): 1%
growth inhibition ([1]; at 11.0 µM): 4%
growth inhibition ([1]; at 33.0 µM): 8%
growth inhibition ([1]; at 100.0 µM): 16%
growth inhibition ([2]; at 1.2 µM): 1%
growth inhibition ([2]; at 3.7 µM): 2%
growth inhibition ([2]; at 11.0 µM): 4%
growth inhibition ([2]; at 33.0 µM): 2%
growth inhibition ([2]; at 100.0 µM): 5%
growth inhibition ([3]; at 1.2 µM): 6%
growth inhibition ([3]; at 3.7 µM): 25%
growth inhibition ([3]; at 11.0 µM): 51%
growth inhibition ([3]; at 33.0 µM): 68%
growth inhibition ([3]; at 100.0 µM): 77% (active)
growth inhibition ([4]; at 1.2 µM): 0%
growth inhibition ([4]; at 3.7 µM): -1%
growth inhibition ([4]; at 11.0 µM): -1%
growth inhibition ([4]; at 33.0 µM): 3%
growth inhibition ([4]; at 100.0 µM): 17%
growth inhibition ([5]; at 1.2 µM): 0%
growth inhibition ([5]; at 3.7 µM): -1%
growth inhibition [5, 17]: -6%
growth inhibition ([5]; at 11.0 µM): 10%
growth inhibition ([5]; at 33.0 µM): 9%
growth inhibition [5, 18]: 55%
growth inhibition ([5]; at 50.0 µM): 72.7% (active)
growth inhibition ([5]; at 100.0 µM): 17%
growth inhibition ([6]; at 1.2 µM): 1%
growth inhibition ([6]; at 3.7 µM): 1%
growth inhibition [6, 17]: 4%
growth inhibition ([6]; at 11.0 µM): 2%
growth inhibition ([6]; at 33.0 µM): 5%
growth inhibition [6, 18]: 8%
growth inhibition ([6]; at 50.0 µM): 13.2%
growth inhibition ([6]; at 100.0 µM): 17%
growth inhibition ([7]; at 1.2 µM): 0%
growth inhibition ([7]; at 3.7 µM): 0%
growth inhibition ([7]; at 11.0 µM): -1%
growth inhibition ([7]; at 33.0 µM): -4%
growth inhibition ([7]; at 100.0 µM): 21%
growth inhibition [8, 17]: -13%
growth inhibition [8, 18]: 65%
growth inhibition ([8]; at 50.0 µM): 70.5% (active)
growth inhibition ([9]; at 1.2 µM): -6%
growth inhibition ([9]; at 3.7 µM): -2%
growth inhibition ([9]; at 11.0 µM): -10%
growth inhibition ([9]; at 33.0 µM): -8%
growth inhibition ([9]; at 100.0 µM): -3%
growth inhibition [10, 17]: -32%
growth inhibition [10, 18]: 13%
growth inhibition ([10]; at 50.0 µM): 3.95%
growth inhibition ([11]; at 1.2 µM): 3%
growth inhibition ([11]; at 3.7 µM): 6%
growth inhibition [11, 17]: 7%
growth inhibition ([11]; at 11.0 µM): -17%
growth inhibition ([11]; at 33.0 µM): 29%
growth inhibition [11, 18]: 34%
growth inhibition ([11]; at 50.0 µM): 49.2%
growth inhibition ([11]; at 100.0 µM): 27%
growth inhibition ([12]; at 1.2 µM): -1%
growth inhibition ([12]; at 3.7 µM): 1%
growth inhibition ([12]; at 11.0 µM): 2%
growth inhibition ([12]; at 33.0 µM): 7%
growth inhibition ([12]; at 100.0 µM): 26%
growth inhibition ([13]; at 1.2 µM): 3%
growth inhibition ([13]; at 3.7 µM): 3%
growth inhibition ([13]; at 11.0 µM): 3%
growth inhibition ([13]; at 33.0 µM): -10%
growth inhibition ([13]; at 100.0 µM): 28%
growth inhibition ([14]; at 1.2 µM): 2%
growth inhibition ([14]; at 3.7 µM): 4%
growth inhibition ([14]; at 11.0 µM): 8%
growth inhibition ([14]; at 33.0 µM): 18%
growth inhibition ([14]; at 100.0 µM): 38%
growth inhibition [15, 17]: -1%
growth inhibition [15, 18]: 47%
growth inhibition ([15]; at 50.0 µM): 61.1%
growth inhibition ([16]; at 1.2 µM): 7%
growth inhibition ([16]; at 3.7 µM): 5%
growth inhibition ([16]; at 11.0 µM): 12%
growth inhibition ([16]; at 33.0 µM): 11%
growth inhibition ([16]; at 100.0 µM): 6%

COc1cc(C2c3cc4c(cc3OC(NNc3ccccc3)C2C)OCO4)cc(OC)c1OC (stereo unspecified)
growth inhibition ([1]; at 1.2 µM): 36%
growth inhibition ([1]; at 3.7 µM): 44%
growth inhibition ([1]; at 11.0 µM): 59%
growth inhibition ([1]; at 33.0 µM): 93% (active)
growth inhibition ([1]; at 100.0 µM): 75% (active)
growth inhibition ([2]; at 1.2 µM): 16%
growth inhibition ([2]; at 3.7 µM): 9%
growth inhibition ([2]; at 11.0 µM): 19%
growth inhibition ([2]; at 33.0 µM): 74% (active)
growth inhibition ([2]; at 100.0 µM): 94% (active)
growth inhibition ([3]; at 1.2 µM): 39%
growth inhibition ([3]; at 3.7 µM): 42%
growth inhibition ([3]; at 11.0 µM): 48%
growth inhibition ([3]; at 33.0 µM): 47%
growth inhibition ([3]; at 100.0 µM): 67%
growth inhibition ([4]; at 1.2 µM): 13%
growth inhibition ([4]; at 3.7 µM): 23%
growth inhibition ([4]; at 11.0 µM): 26%
growth inhibition ([4]; at 33.0 µM): 82% (active)
growth inhibition ([4]; at 100.0 µM): 89% (active)
growth inhibition ([5]; at 1.2 µM): 23%
growth inhibition ([5]; at 3.7 µM): 33%
growth inhibition [5, 17]: 14%
growth inhibition ([5]; at 11.0 µM): 52%
growth inhibition ([5]; at 33.0 µM): 92% (active)
growth inhibition [5, 18]: 96% (active)
growth inhibition ([5]; at 50.0 µM): 12.3%
growth inhibition ([5]; at 100.0 µM): 73% (active)
growth inhibition ([6]; at 1.2 µM): 2%
growth inhibition ([6]; at 3.7 µM): 5%
growth inhibition [6, 17]: 10%
growth inhibition ([6]; at 11.0 µM): 16%
growth inhibition ([6]; at 33.0 µM): 63%
growth inhibition [6, 18]: 96% (active)
growth inhibition ([6]; at 50.0 µM): 40.5%
growth inhibition ([6]; at 100.0 µM): 91% (active)
growth inhibition ([7]; at 1.2 µM): -2%
growth inhibition ([7]; at 3.7 µM): 1%
growth inhibition ([7]; at 11.0 µM): 29%
growth inhibition ([7]; at 33.0 µM): 52%
growth inhibition ([7]; at 100.0 µM): 75% (active)
growth inhibition [8, 17]: -4%
growth inhibition [8, 18]: 97% (active)
growth inhibition ([8]; at 50.0 µM): 20.6%
growth inhibition ([9]; at 1.2 µM): 41%
growth inhibition ([9]; at 3.7 µM): 40%
growth inhibition ([9]; at 11.0 µM): 46%
growth inhibition ([9]; at 33.0 µM): 89% (active)
growth inhibition ([9]; at 100.0 µM): 79% (active)
growth inhibition [10, 17]: 17%
growth inhibition [10, 18]: 95% (active)
growth inhibition ([10]; at 50.0 µM): 53%
growth inhibition ([11]; at 1.2 µM): 7%
growth inhibition ([11]; at 3.7 µM): 20%
growth inhibition [11, 17]: 19%
growth inhibition ([11]; at 11.0 µM): 73% (active)
growth inhibition ([11]; at 33.0 µM): 89% (active)
growth inhibition [11, 18]: 94% (active)
growth inhibition ([11]; at 50.0 µM): 88.2% (active)
growth inhibition ([11]; at 100.0 µM): 83% (active)
growth inhibition ([12]; at 1.2 µM): -2%
growth inhibition ([12]; at 3.7 µM): -13%
growth inhibition ([12]; at 11.0 µM): 41%
growth inhibition ([12]; at 33.0 µM): 96% (active)
growth inhibition ([12]; at 100.0 µM): 90% (active)
growth inhibition ([13]; at 1.2 µM): 16%
growth inhibition ([13]; at 3.7 µM): 23%
growth inhibition ([13]; at 11.0 µM): 24%
growth inhibition ([13]; at 33.0 µM): 26%
growth inhibition ([13]; at 100.0 µM): 30%
growth inhibition ([14]; at 1.2 µM): 29%
growth inhibition ([14]; at 3.7 µM): 37%
growth inhibition ([14]; at 11.0 µM): 34%
growth inhibition ([14]; at 33.0 µM): 88% (active)
growth inhibition ([14]; at 100.0 µM): 94% (active)
growth inhibition [15, 17]: 36%
growth inhibition [15, 18]: 94% (active)
growth inhibition ([15]; at 50.0 µM): 77% (active)
growth inhibition ([16]; at 1.2 µM): 52%
growth inhibition ([16]; at 3.7 µM): 56%
growth inhibition ([16]; at 11.0 µM): 64%
growth inhibition ([16]; at 33.0 µM): 94% (active)
growth inhibition ([16]; at 100.0 µM): 84% (active)
